Measured values as given in the supplement of paper PMC10849652.
Targets with a hit are over-represented here; the source holds about 7,900 in all. About 0.6% of all pairs of compound and target were hits.

Columns and labels:
Assay in all cases: log2 fold change, soluble protein after heating vs DMSO (PISA); higher = thermal stabilisation; K562 cells, 10 uM, 30 min; active = over 0.2 and 3.5 SD of the protein, either way, in both replicates (recomputed)
saracatinib = compound: CN1CCN(CCOc2cc(OC3CCOCC3)c3c(Nc4c(Cl)ccc5c4OCO5)ncnc3c2)CC1 [saracatinib]
Summary of the method: (§1)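 Quantification of soluble protein used TMTpro 16plex LC-MS/MS, with channel sums equalised. Samples were the supernatant after 21,000xg for 90 min of pooled aliquots from K562 cells (2×10^6 cells/mL) treated with 10 μM compound for 30 min, heated for 3 min over 48°C-58°C, and extracted in PBS with 0.5% NP-40 at 4°C. Values, from duplicates, describe thermal stability against control samples on a log2 fold-change scale.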

sotrastaurin = compound: CN1CCN(c2nc(C3=C(c4c[nH]c5ccccc45)C(=O)NC3=O)c3ccccc3n2)CC1 [sotrastaurin]
Summary of the method: as §1

alvocidib = compound: CN1CC[C@H](c2c(O)cc(O)c3c(=O)cc(-c4ccccc4Cl)oc23)[C@H](O)C1 [alvocidib]
Summary of the method: as §1

Tubastatin A = compound: CN1CCc2c(c3ccccc3n2Cc2ccc(C(=O)NO)cc2)C1 [Tubastatin A]
Summary of the method: as §1

[1] = compound: CNC(=O)C1=CC=CC=C1NC2=NC(=NC=C2Cl)NC3=C(C=C(C=C3)N4CCOCC4)OC
Summary of the method: as §1

defactinib = compound: CNC(=O)c1ccc(Nc2ncc(C(F)(F)F)c(NCc3nccnc3N(C)S(C)(=O)=O)n2)cc1 [defactinib]
Summary of the method: as §1

rucaparib = compound: CNCc1ccc(-c2[nH]c3cc(F)cc4c3c2CCNC4=O)cc1 [rucaparib]
Summary of the method: as §1

[2] = compound: CNc1nc(-c2ccc3c(N)n[nH]c3c2)cc(N2C[C@@H](C(=O)NC3CCCCC3)CC[C@H]2C)n1
Summary of the method: as §1

encorafenib = compound: COC(=O)N[C@@H](C)CNc1nccc(-c2cn(C(C)C)nc2-c2cc(Cl)cc(NS(C)(=O)=O)c2F)n1 [encorafenib]
Summary of the method: as §1

[3] = compound: COC(=O)[C@H](CCSC)NC(=O)C1=C(C=C(C=C1)NC[C@H](CS)N)C2=CC=CC=C2
Summary of the method: as §1

Measured: log2 fold change

FERMT3 (UniProt Q86UX7)
UniProt Q86UX7, sequence (Q86UX7 whole entry, looked up): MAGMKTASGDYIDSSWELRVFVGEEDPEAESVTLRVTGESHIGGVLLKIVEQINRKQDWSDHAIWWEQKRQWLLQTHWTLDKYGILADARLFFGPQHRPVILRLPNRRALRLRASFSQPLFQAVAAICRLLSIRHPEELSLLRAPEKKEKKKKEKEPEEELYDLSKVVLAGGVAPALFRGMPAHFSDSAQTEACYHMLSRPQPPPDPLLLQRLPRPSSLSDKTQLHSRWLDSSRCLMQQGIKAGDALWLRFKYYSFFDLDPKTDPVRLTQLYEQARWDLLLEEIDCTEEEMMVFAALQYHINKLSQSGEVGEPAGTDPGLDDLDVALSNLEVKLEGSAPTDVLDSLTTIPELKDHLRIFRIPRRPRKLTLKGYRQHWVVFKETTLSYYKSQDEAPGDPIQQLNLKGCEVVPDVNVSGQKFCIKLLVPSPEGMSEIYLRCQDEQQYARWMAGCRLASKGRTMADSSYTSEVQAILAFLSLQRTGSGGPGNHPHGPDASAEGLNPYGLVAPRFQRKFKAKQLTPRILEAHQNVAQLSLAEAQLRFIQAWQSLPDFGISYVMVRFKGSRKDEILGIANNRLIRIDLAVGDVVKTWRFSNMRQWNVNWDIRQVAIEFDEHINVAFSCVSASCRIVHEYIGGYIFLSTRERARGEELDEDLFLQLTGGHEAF
inactive: saracatinib 0.019 | sotrastaurin -0.016 | alvocidib -0.055 | Tubastatin A -0.003 | [1] 0.008 | defactinib -0.069 | rucaparib -0.003 | [2] 0.036 | encorafenib 0.063 | [3] -0.03

FBL (UniProt P22087)
UniProt P22087, sequence (P22087 whole entry, looked up): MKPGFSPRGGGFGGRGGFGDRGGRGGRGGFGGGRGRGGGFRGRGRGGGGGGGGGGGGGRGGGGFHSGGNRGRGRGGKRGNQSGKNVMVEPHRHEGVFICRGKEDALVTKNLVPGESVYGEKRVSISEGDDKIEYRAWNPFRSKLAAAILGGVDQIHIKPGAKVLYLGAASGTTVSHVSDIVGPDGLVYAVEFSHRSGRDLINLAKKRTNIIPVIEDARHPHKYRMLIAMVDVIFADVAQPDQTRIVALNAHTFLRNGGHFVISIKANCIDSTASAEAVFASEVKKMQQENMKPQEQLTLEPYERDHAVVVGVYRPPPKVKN
inactive: saracatinib 0.11 | sotrastaurin -0.016 | alvocidib 0.262 | Tubastatin A -0.022 | [1] -0.012 | defactinib 0.375 | rucaparib 0.511 | [2] 0.002 | encorafenib 0.096 | [3] 0.023

IFRD1 (UniProt O00458)
active: rucaparib -0.46
inactive: saracatinib 0.026 | sotrastaurin 0.242 | alvocidib 0.064 | Tubastatin A 0.089 | [1] 0.042 | defactinib -0.003 | [2] -0.042 | encorafenib 0.038 | [3] 0.006

GNG5 (UniProt P63218)
UniProt P63218, sequence (P63218 whole entry, looked up): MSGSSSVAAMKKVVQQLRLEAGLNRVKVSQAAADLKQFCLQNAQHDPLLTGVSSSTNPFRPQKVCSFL
inactive: saracatinib 0.022 | sotrastaurin 0.033 | alvocidib 0.019 | Tubastatin A 0.049 | [1] 0.028 | defactinib -0.041 | rucaparib -0.002 | [2] -0.041 | encorafenib -0.073 | [3] -0.008

FLNA (UniProt P21333)
inactive: saracatinib -0.076 | sotrastaurin -0.161 | alvocidib -0.017 | Tubastatin A 0.052 | [1] 0.106 | defactinib -0.042 | rucaparib 0.1 | [2] 0.017 | encorafenib 0.089 | [3] -0.053

FMC1 (UniProt Q96HJ9)
UniProt Q96HJ9, sequence (Q96HJ9 whole entry, looked up): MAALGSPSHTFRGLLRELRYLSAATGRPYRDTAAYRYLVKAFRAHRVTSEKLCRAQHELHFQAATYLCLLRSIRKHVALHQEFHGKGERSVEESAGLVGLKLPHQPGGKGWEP
inactive: saracatinib 0.139 | sotrastaurin 0.09 | alvocidib 0.026 | Tubastatin A 0.034 | [1] 0.113 | defactinib -0.056 | rucaparib -0.023 | [2] -0.071 | encorafenib -0.105 | [3] 0.051

FANCI (UniProt Q9NVI1)
inactive: saracatinib -0.022 | sotrastaurin -0.099 | alvocidib -0.13 | Tubastatin A -0.103 | [1] -0.111 | defactinib -0.179 | rucaparib 0.041 | [2] -0.002 | encorafenib 0.003 | [3] -0.02

GTF2H3 (UniProt Q13889)
UniProt Q13889, sequence (Q13889 whole entry, looked up): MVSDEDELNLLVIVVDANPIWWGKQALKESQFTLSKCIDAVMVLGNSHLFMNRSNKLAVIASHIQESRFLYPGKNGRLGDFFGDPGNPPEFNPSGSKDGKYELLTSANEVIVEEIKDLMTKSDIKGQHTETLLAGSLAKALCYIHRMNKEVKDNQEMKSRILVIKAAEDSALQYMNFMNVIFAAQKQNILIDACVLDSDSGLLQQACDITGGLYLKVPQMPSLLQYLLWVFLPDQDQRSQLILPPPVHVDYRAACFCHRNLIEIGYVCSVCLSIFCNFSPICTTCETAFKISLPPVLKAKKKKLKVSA
inactive: saracatinib -0.099 | sotrastaurin -0.079 | alvocidib -0.071 | Tubastatin A 0.124 | [1] 0.008 | defactinib 0.009 | rucaparib 0.09 | [2] -0.001 | encorafenib -0.073 | [3] 0.043

GINS2 (UniProt Q9Y248)
UniProt Q9Y248, sequence (Q9Y248 whole entry, looked up): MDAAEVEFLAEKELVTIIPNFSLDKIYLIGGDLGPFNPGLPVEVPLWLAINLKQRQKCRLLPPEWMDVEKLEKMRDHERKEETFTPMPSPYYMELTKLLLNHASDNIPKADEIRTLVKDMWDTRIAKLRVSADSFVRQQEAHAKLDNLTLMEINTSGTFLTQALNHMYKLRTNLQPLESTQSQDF
inactive: saracatinib -0.078 | sotrastaurin -0.17 | alvocidib -0.181 | Tubastatin A 0.076 | [1] 0.025 | defactinib -0.067 | rucaparib -0.005 | [2] 0.203 | encorafenib 0.017 | [3] 0.057

HLTF (UniProt Q14527)
UniProt Q14527, sequence (Q14527 whole entry, looked up): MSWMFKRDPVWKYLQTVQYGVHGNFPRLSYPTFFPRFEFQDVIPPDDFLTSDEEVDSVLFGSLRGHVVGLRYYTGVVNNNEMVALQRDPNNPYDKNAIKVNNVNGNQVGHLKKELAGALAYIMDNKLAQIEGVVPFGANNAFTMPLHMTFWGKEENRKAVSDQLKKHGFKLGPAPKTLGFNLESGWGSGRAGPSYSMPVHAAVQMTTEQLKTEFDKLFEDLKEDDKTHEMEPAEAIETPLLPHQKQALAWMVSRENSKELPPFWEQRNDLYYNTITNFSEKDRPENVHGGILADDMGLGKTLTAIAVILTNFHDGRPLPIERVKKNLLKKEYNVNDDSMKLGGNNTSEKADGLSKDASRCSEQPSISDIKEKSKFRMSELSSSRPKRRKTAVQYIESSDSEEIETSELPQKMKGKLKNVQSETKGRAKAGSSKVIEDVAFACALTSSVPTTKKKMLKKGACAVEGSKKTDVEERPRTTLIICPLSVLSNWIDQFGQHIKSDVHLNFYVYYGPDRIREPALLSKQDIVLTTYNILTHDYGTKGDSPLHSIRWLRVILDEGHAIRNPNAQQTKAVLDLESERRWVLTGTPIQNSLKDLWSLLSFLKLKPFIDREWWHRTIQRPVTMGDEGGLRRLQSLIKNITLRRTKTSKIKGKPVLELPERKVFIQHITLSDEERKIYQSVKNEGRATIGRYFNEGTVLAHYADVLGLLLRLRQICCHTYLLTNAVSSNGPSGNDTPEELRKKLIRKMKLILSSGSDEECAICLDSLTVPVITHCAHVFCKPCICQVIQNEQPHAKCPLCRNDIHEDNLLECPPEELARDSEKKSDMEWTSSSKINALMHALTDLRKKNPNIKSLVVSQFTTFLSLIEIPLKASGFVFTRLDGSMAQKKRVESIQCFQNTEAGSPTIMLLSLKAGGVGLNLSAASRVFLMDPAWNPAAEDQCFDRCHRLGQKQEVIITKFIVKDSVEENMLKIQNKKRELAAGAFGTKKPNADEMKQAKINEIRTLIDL
inactive: saracatinib -0.012 | sotrastaurin 0.019 | alvocidib -0.036 | Tubastatin A 0.081 | [1] -0.03 | defactinib -0.122 | rucaparib -0.033 | [2] -0.074 | encorafenib -0.195 | [3] -0.027

FASTKD1 (UniProt Q53R41)
UniProt Q53R41, sequence (Q53R41 whole entry, looked up): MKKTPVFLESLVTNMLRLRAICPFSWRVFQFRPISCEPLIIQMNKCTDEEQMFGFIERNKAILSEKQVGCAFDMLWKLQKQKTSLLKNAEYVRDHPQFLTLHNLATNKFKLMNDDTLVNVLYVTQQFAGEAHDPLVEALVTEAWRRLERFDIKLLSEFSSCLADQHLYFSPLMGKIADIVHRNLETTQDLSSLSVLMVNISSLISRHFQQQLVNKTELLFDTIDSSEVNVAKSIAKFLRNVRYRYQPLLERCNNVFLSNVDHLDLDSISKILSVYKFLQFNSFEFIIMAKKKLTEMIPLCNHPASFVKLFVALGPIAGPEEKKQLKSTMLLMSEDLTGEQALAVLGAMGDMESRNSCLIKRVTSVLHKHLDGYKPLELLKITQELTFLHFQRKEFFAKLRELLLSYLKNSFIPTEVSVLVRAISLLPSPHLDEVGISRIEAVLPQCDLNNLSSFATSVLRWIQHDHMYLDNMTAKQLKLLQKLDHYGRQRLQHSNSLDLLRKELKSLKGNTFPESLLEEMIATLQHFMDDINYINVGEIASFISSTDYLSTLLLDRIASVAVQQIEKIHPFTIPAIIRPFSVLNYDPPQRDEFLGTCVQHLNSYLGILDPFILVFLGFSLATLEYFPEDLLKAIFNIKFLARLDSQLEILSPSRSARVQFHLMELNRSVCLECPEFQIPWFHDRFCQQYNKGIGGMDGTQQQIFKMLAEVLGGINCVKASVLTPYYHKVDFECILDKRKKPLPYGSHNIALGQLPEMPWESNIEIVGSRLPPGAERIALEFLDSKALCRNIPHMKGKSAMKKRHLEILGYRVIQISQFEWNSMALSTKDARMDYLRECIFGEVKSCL
inactive: saracatinib -0.118 | sotrastaurin -0.046 | alvocidib -0.12 | Tubastatin A 0.037 | [1] 0.037 | defactinib -0.22 | rucaparib -0.093 | [2] 0.112 | encorafenib 0.026 | [3] -0.02

FBXO42 (UniProt Q6P3S6)
inactive: saracatinib -0.032 | sotrastaurin 0.051 | alvocidib -0.107 | Tubastatin A 0 | [1] -0.067 | defactinib -0.165 | rucaparib -0.073 | [2] 0.139 | encorafenib 0.03 | [3] 0.012

FUCA1 (UniProt P04066)
UniProt P04066, sequence (P04066 whole entry, looked up): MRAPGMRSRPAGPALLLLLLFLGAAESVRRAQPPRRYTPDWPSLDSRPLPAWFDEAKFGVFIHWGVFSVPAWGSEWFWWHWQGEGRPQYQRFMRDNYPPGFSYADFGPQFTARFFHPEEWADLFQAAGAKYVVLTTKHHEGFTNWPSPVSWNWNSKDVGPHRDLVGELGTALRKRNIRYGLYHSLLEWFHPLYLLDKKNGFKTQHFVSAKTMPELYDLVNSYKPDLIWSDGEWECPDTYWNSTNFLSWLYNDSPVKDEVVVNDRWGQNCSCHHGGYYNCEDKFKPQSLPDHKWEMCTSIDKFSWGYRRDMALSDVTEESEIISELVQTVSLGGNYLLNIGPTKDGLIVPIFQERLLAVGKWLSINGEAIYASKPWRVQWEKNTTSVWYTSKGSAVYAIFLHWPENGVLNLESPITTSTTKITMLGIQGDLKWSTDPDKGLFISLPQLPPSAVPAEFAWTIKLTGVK
inactive: saracatinib 0.038 | sotrastaurin -0.048 | alvocidib 0.059 | Tubastatin A -0.035 | [1] -0.015 | defactinib -0.032 | rucaparib -0.186 | [2] 0.023 | encorafenib 0 | [3] 0.014

GBF1 (UniProt Q92538)
inactive: saracatinib -0.055 | sotrastaurin -0.103 | alvocidib -0.023 | Tubastatin A 0.034 | [1] -0.024 | defactinib -0.031 | rucaparib 0.044 | [2] 0.059 | encorafenib 0.104 | [3] -0.015

GALNT4 (UniProt Q8N4A0)
UniProt Q8N4A0, sequence (Q8N4A0 whole entry, looked up): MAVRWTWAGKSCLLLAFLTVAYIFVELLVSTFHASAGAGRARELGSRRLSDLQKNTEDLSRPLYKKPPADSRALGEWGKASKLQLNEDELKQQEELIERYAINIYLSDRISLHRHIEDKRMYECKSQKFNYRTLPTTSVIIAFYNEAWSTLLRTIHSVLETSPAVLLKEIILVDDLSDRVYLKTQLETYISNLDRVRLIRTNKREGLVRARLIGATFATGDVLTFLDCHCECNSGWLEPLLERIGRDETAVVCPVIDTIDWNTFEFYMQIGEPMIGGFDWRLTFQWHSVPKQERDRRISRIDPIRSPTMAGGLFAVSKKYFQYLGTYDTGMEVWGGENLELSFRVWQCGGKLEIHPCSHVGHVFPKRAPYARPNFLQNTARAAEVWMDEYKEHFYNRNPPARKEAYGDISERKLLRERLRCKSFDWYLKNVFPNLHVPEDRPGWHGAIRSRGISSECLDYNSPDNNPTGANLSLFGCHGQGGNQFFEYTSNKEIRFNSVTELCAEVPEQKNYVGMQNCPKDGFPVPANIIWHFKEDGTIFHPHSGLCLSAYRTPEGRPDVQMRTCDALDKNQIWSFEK
inactive: saracatinib -0.088 | sotrastaurin -0.029 | alvocidib -0.033 | Tubastatin A 0.046 | [1] -0.063 | defactinib 0.016 | rucaparib -0.079 | [2] -0.138 | encorafenib 0.04 | [3] -0.013

HIST2H3A (UniProt Q71DI3)
inactive: saracatinib -0.196 | sotrastaurin 0.063 | alvocidib 0.165 | Tubastatin A 0.17 | [1] -0.166 | defactinib 0.339 | rucaparib 0.306 | [2] 0.185 | encorafenib -0.063 | [3] 0.093

HIP1R (UniProt O75146)
inactive: saracatinib 0.051 | sotrastaurin -0.045 | alvocidib -0.069 | Tubastatin A 0.007 | [1] 0.037 | defactinib -0.063 | rucaparib 0.018 | [2] 0.015 | encorafenib -0.019 | [3] 0.016

HDGFL2 (UniProt Q7Z4V5)
inactive: saracatinib 0.01 | sotrastaurin 0.119 | alvocidib 0.007 | Tubastatin A 0.013 | [1] -0.061 | defactinib -0.07 | rucaparib -0.051 | [2] -0.058 | encorafenib -0.016 | [3] 0.036

GYG1 (UniProt P46976)
inactive: saracatinib -0.03 | sotrastaurin -0.425 | alvocidib -0.046 | Tubastatin A 0.033 | [1] 0.091 | defactinib -0.042 | rucaparib 0.062 | [2] 0.038 | encorafenib 0.083 | [3] 0.013

H3-3A (UniProt P84243)
inactive: saracatinib -0.094 | sotrastaurin -0.356 | alvocidib -0.063 | Tubastatin A 0.203 | [1] 0.002 | defactinib 0 | rucaparib 0.031 | [2] 0.189 | encorafenib 0.034 | [3] 0.102

GTF3A (UniProt Q92664)
inactive: saracatinib 0.019 | sotrastaurin -0.008 | alvocidib -0.113 | Tubastatin A -0.072 | [1] -0.03 | defactinib -0.18 | rucaparib 0.206 | [2] -0.005 | encorafenib -0.138 | [3] 0

HNRNPUL2 (UniProt Q1KMD3)
inactive: saracatinib -0.023 | sotrastaurin 0.039 | alvocidib 0.166 | Tubastatin A 0.065 | [1] -0.06 | rucaparib 0.125 | [2] -0.017 | encorafenib 0.007 | [3] 0.006
active: defactinib 0.259

FEN1 (UniProt P39748)
UniProt P39748, sequence (P39748 whole entry, looked up): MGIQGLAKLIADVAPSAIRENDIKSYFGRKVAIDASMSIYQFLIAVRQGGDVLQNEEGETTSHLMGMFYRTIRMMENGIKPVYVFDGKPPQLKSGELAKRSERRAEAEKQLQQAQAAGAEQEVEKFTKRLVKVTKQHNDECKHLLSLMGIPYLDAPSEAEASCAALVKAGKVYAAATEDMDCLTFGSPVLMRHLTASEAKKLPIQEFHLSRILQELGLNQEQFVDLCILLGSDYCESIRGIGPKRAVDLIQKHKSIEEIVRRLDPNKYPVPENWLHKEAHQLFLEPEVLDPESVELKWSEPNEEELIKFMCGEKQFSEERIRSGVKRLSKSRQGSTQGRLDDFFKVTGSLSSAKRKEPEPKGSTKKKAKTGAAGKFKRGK
inactive: saracatinib -0.087 | sotrastaurin -0.028 | alvocidib -0.099 | Tubastatin A 0.116 | [1] -0.092 | defactinib -0.139 | rucaparib -0.128 | [2] 0.183 | encorafenib 0.054 | [3] -0.087

IFT80 isoform 3 (UniProt Q9P2H3)
inactive: saracatinib -0.016 | sotrastaurin 0.029 | alvocidib -0.091 | Tubastatin A 0.094 | [1] 0.01 | defactinib -0.023 | rucaparib 0.029 | [2] -0.007 | encorafenib 0.056 | [3] 0.014

GALNT1 (UniProt Q10472)
inactive: saracatinib -0.026 | sotrastaurin 0.03 | alvocidib -0.005 | Tubastatin A 0.064 | [1] 0.039 | defactinib -0.046 | rucaparib 0.008 | [2] -0.047 | encorafenib -0.037 | [3] -0.005

GABARAPL2 (UniProt P60520)
inactive: saracatinib 0.021 | sotrastaurin 0.047 | alvocidib -0.008 | Tubastatin A 0.045 | [1] 0.011 | defactinib -0.019 | rucaparib -0.111 | [2] -0.013 | encorafenib -0.02 | [3] -0.009

GLCCI1 (UniProt Q86VQ1)
inactive: saracatinib -0.017 | sotrastaurin -0.016 | alvocidib 0.002 | Tubastatin A 0.082 | [1] -0.057 | defactinib -0.072 | rucaparib 0.087 | [2] -0.063 | encorafenib 0.026 | [3] -0.051
